A number with no mark means an inactive call. The call rests on the fitted dose curve; in most records, active means well fitted cell-killing curve with a large enough effect in the repeat runs; inconclusive means weak or mixed curves, or effect the other way; inactive means flat fitted curve, though single readings scatter.
Test: qHTS assay to identify small molecule HDAC inhibitors - cell viability counter screen (AID 1259365); further: nearly all actives have a fitted effect of over 50% in size
Settings: HCT-116 viability, CellTiter-Glo ATP luminescence, 2 h; series mostly up to 92.4 µM; activity change, negative = cytotoxicity: at the top concentration
Description: U.S. Tox21 Program National Center for Advancing Translational Sciences [NCATS] NIH Chemical Genomics Center [NCGC] U.S. Environmental Protection Agency [EPA] National Institutes of Environmental Health Sciences [NIEHS] National Toxicology Program [NTP] U.S. Food and Drug Administration [FDA] Tox21 Assay Overview: Histone deacetylases (HDACs) are a group of epigenetic enzymes that regulate gene expression by histone deacetylation. HDACs are capable of introducing epigenetic modifications and such aberrations contribute to the onset and progression of several human diseases, thus making HDACs a popular therapeutic target. For identifying endogenous class I/II HDAC inhibitors a homogenous, luminogenic HDAC I/II cell based assay was used to measure the relative activity of class I and II HDACs from cells. Wild type HCT-116 cells were used to screen Tox21 compound libraries for identifying class I/II HDAC inhibitors.
Tox21 Assay Protocol Summary: HCT-116 cells were dispensed at 1,500 per well in 5uL of culture medium into white solid bottom 1536-well plates (Greiner Bio-One, Monroe, NC) using a Multidrop Combi (Thermo Scientific, Waltham, MA) dispenser. The assay plates were incubated at 37 C and 5% CO2 for an overnight, and then 23nL of compounds dissolved in DMSO and positive control were transferred using a Pintool station (Wako, San Diego, CA). The assay plates were incubated at 37C and 5% CO2 for 2hr. After compound treatment, 4uL of CellTiter-Glo reagent (Promega Corporation, Madison, WI) was added to each well of the assay plates using Flying Reagent Dispenser (FRD, Aurora Discovery, San Diego, CA) and incubated the assay plates at room temperature for 30min. The luminescence signal was quantified using a ViewLux plate reader (Perkin Elmer, Shelton, CT).
On the % scale 0 is the no-effect control and ±100 the full control effect.

SMILES | activity change, negative = cytotoxicity
C=C[Si]1(C)O[Si](C)(C=C)O[Si](C)(C=C)O[Si](C)(C=C)O1 (stereo not given) | 2.18%
COc1cccc([C@H](O)C2CCN(CCc3ccc(F)cc3)CC2)c1OC | -5.52%
CC(=O)c1cccnc1 | 6.23%
O=C(O)CNc1ccccc1 | -6.18%
CCCCCCCCOCCCN | -7.56%
CCc1ccc(C(=O)C(C)CN2CCCCC2)cc1 (stereo not given) | -3.64% [at 42.5 µM]
O=C(O)c1ccccc1-n1cc(C(=O)O)c(=O)c2cc(Nc3c(F)cc(F)cc3Cl)c(Cl)cc21 | 3.14%
Cc1c(Cl)cccc1[N+](=O)[O-] | 0.0058%
O=c1[nH]nc(-c2ccc([N+](=O)[O-])o2)o1 | 9.25%
CC(=O)Nc1ccn(C2COC(COC(=O)c3ccccc3)O2)c(=O)n1 (stereo not given) | -0.633% [at 42.5 µM]
CCCOC(C)=O | 2.58%
C[C@H](N)C(=O)N[C@@H](C)C(=O)NC1[C@H]2CN(c3nc4c(cc3F)c(=O)c(C(=O)O)cn4-c3ccc(F)cc3F)C[C@@H]12 (stereo not given in full) | 5.2% [at 42.5 µM]
C=Cc1ccc(C=C)cc1 | -0.168%
O=Cc1ccc(Cl)c([N+](=O)[O-])c1 | 4.16%
CC(C)=CCCC(C)C=O (stereo not given) | -6.66%
O=C(O)c1cc(C(=O)O)c(C(=O)O)cc1C(=O)O | 2.76%
Cc1c(Cl)cccc1Nc1ccccc1C(=O)O | 9.84% [at 42.5 µM]
O=C(c1ccc(Cl)cc1)c1ccc(Cl)cc1 | 0.278%
CCCCCCCCCCCCCCCCN | -0.0244% [at 42.5 µM]
CC1(C)C(=O)NC(=O)N1CO | 0.0801%

SMILES | activity change, negative = cytotoxicity
CCN(CC)CC(=O)OCC(=O)[C@@]1(O)CC[C@H]2[C@@H]3CCC4=CC(=O)CC[C@]4(C)[C@H]3[C@@H](O)C[C@@]21C | 4.94% [at 42.5 µM]
COc1ccc(/C=C/S(=O)(=O)NC(=O)c2ccc(C)cc2Cl)cc1 | 1.07%
COC=O | -4.91% [at 8.39 µM]
CCCCCCCCCCCCSCCOCCO | -0.529% [at 42.5 µM]
CCC(C)C1N=C(C)C(C)S1 (stereo not given) | -0.741%
O=C(OCCOCCOCCOC(=O)c1ccccc1)c1ccccc1 | -2.16%
O=C(Nc1ccccc1)c1cc([N+](=O)[O-])ccc1Cl | -5.28%
Cc1ccc(NC=O)c(C)c1 | -0.257%
O=[N+]([O-])c1cccc(I)c1 | -1.32%
C=CC(C)CCC=C(C)C (stereo not given) | 0.315%
C[C@]12CCC(=O)C=C1[C@@H]1C[C@@H]1[C@H]1[C@@H]3[C@@H]4C[C@@H]4[C@@]4(CCC(=O)O4)[C@@]3(C)CC[C@@H]12 | -7.64% [at 42.5 µM]
c1ccc(CCNc2nc(-c3ccccc3)cs2)cc1 | -6.12% [at 42.5 µM]
COc1ccc(C(=O)c2ccc(C)cc2)c(O)c1 | -6.44%
CCC(CC)C(=O)O | 1.64%
NC(=O)c1ccccc1C(N)=O | 0.386%
CCCC1CCCC(=O)O1 (stereo not given) | 1.51%
Oc1ccc(Oc2ccccc2)cc1 | -2.2%
CO[C@@H]1COCC[C@@H]1N[C@@H]1CC[C@@](C(=O)N2CCc3ncc(C(F)(F)F)cc3C2)(C(C)C)C1 | 0.512%
CC(=O)Oc1cccc2c1C(=O)c1c(OC(C)=O)cc(C(=O)O)cc1C2=O | 1.98% [at 42.5 µM]
CCCCCCC/C=C/C=O | -0.0154%

From PubChem BioAssay (Tox21)
